# In PubChem BioAssay (Tox21):
# Records with an inconclusive call do not appear. A call without a number means that no potency is given here. A number with no mark means an inactive call. The source made the active and inactive calls. The call rests on the fitted dose curve; in most records, active means well fitted inhibition curve with a large enough effect in the repeat runs; inconclusive means weak or mixed curves; inactive means flat fitted curve, though single readings scatter.
# Biological target: Voltage-gated inwardly rectifying potassium channel KCNH2 (Homo sapiens) (UniProt Q12809)
# Assay: Human Ether-a-go-go-Related Gene (hERG) channel small molecule antagonists: fluorescence cell-based qHTS assay (AID 1671200); further: nearly all actives have a fitted effect of over 50% in size
# Conditions: hERG-U2OS cells, FluxOR thallium flux fluorescence; series mostly up to 76.8 µM
# Text: National Center for Advancing Translational Sciences [NCATS]
# U.S. Environmental Protection Agency [EPA]
# National Institutes of Environmental Health Sciences [NIEHS]
# National Toxicology Program [NTP]
# U.S. Food and Drug Administration [FDA]
# Mutations in the hERG channel cause Long QT (LQT) syndrome. LQT syndrome is a cardiac disorder which can cause ventricle arrhythmia and sudden death. Additionally, compounds which block the hERG channel can cause acquired LQT syndrome. Several FDA approved drugs have been removed from the market due to their hERG blocking activity. A cell-based hERG channel inhibition assay can be used to screen chemical compounds that inhibit hERG channel. This assay measures hERG channel activity using thallium ions as surrogate ions to measure potassium into the cells.
# Tox21 Assay Protocol Summary:
# hERG-U2OS cells were resuspended in culture medium and dispensed into 1536-well, black wall/clear-bottom plates at 1000cells/well/3uL using a Multidrop Combi dispenser (Thermo Fisher, Waltham, MA). After plates were incubated at 37 C overnight, 3 uL of Loading Buffer provided by FluxOR II Potassium Ion Channel Assay kit (Thermo, Carlsbad, CA) was added to each well. The assay plates were then incubated at room temperature in the dark for 1h. […] After the assay plates were incubated at room temperature for 10 min, 1 uL of Stimulus Buffer provided by FluxOR II Potassium Ion Channel Assay kit was added into each well and fluorescence intensity (480nm excitation/540nm emission) was continuously measured for 2 min at 1 second intervals using a Functional Drug Screening System (FDSS) 7000EX kinetic plate reader (Hamamatsu, Japan).
# Potency means the concentration at half of the fitted maximal effect.
# Chain of Voltage-gated inwardly rectifying potassium channel KCNH2 (Homo sapiens) (Q12809 whole entry, looked up): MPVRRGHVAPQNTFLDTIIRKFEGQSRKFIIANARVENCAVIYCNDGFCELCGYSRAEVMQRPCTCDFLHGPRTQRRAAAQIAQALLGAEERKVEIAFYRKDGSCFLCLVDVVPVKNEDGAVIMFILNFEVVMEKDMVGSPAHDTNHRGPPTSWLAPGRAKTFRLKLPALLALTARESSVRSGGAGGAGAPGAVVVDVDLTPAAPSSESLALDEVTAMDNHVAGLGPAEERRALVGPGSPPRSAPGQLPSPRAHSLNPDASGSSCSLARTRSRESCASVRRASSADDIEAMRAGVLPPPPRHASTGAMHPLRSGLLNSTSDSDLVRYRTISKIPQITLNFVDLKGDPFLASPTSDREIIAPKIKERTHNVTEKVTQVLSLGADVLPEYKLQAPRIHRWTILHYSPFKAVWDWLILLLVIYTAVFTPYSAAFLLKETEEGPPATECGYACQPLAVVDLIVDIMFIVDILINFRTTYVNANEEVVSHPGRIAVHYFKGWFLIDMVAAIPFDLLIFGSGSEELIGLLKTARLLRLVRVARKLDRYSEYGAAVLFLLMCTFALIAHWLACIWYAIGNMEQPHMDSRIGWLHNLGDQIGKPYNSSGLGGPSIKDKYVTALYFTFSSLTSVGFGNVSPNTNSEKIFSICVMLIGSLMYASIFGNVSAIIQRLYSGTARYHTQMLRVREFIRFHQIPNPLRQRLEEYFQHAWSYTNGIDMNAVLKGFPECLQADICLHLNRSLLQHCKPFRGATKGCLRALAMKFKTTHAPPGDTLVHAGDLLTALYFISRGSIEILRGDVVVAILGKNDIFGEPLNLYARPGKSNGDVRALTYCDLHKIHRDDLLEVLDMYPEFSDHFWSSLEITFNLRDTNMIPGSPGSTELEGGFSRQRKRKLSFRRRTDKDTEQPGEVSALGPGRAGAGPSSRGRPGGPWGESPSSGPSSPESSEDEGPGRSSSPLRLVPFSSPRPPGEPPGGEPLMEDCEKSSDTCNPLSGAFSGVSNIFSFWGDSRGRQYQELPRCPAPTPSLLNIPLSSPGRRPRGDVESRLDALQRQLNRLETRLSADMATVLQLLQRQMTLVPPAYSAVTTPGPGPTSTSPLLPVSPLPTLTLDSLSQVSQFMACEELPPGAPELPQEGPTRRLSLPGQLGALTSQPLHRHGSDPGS
SMILES,Potency,"activity change, negative = inhibition"
CCCCCCCCCCCCCCCCCCN(C)C,inactive,–
CC(=O)N1CCN(c2ccc(O)cc2)CC1,inactive,–
N#CCCOCCOCCC#N,inactive,–
O=S1(=O)CCCC1,inactive,–
C=C(C)C(=O)OCCCCCCOC(=O)C(=C)C,inactive,–
CC1CCC(C(C)(C)S)C(=O)C1 (stereo not given),inactive,–
CCCCC(CC)COC(=O)c1ccccc1 (stereo not given),inactive,–
O=c1[nH]c(=O)c2[nH]c(=O)[nH]c2[nH]1,–,-12.8% [at 6.97 µM]
CCOC(=O)CC(CC(=O)OCC)(OC(C)=O)C(=O)OCC,inactive,–
CCCCCCCCOC(C)=O,inactive,–
SCCSCCS,inactive,–
CCOC(=O)C(C)(C)C,inactive,–
C1CCN2C[C@@H]3C[C@@H](CN4CCCC[C@@H]34)[C@H]2C1,inactive,–
CC(=O)N(CC(O)CO)c1c(I)c(C(=O)NCC(O)CO)c(I)c(C(=O)NCC(O)CO)c1I (stereo not given),inactive,–
O=C(CN1CCN(Cc2ccc3c(c2)OCO3)CC1)N1c2ccccc2Sc2ccccc21,4.77 µM (active),–
CCC(O)C(C)(C)C (stereo not given),inactive,–
C[CH2][Ge]([Cl])([CH2]C)[CH2]C,inactive,–
OC[C@@H](O)[C@H](O)[C@@H](O)[C@@H](O)CO,inactive,–
CC(C)(C)c1ccc(C=O)cc1,inactive,–
COC(OC)C(C)c1ccccc1 (stereo not given),inactive,–

SMILES,Potency,"activity change, negative = inhibition"
COc1cc([N+](=O)[O-])ccc1N,inactive,–
CCCCCCCCCCCCC1CO1 (stereo not given),inactive,–
CC(=O)OC[C@H]1O[C@@H](OC(C)=O)[C@H](OC(C)=O)[C@@H]1OC(C)=O,inactive,–
CCN(CCO)c1cccc(C)c1,inactive,–
Cc1cc(O)c2c(c1)C(=O)c1cccc(O)c1C2=O,inactive,–
C=COCCOCCOC=C,inactive,–
CC(C)c1ccccc1O,inactive,–
O=C(O)CCNC(=O)c1ccccc1,inactive,–
CC(C)(CO)[C@@H](O)C(=O)NCCCO,inactive,–
CC(C)(C)NCCO,inactive,–
Cc1nc2ccccc2c(=O)o1,inactive,–
CN(C)CCOCCN(C)CCO,inactive,–
CCOC(=O)CCc1ccccc1,inactive,–
CNC(=O)NC,inactive,–
COc1ccc(N=Nc2cc(C)c(N=Nc3ccc(S(=O)(=O)O)cc3)cc2OC)cc1,inactive,–
CCC1Nc2cc(Cl)c(S(N)(=O)=O)cc2S(=O)(=O)N1 (stereo not given),inactive,–
O=C(O)c1ccc(OCCN2CCCCC2)cc1,inactive,–
CCCCOC(=O)C(C)OC(=O)CCC (stereo not given),inactive,–
CC(C)CCCCCCOC(=O)C1CCCCC1C(=O)OCCCCCCC(C)C (stereo not given),inactive,–
CC(C)SCc1ccco1,inactive,–
